# Measured values published in the supplement of paper PMC8728848.
# Many of the other results were omitted from the sample, so the strongest signals are more common in it than they were.
# Legend:
# Assay in all cases: glycan array binding signal (z-score within array); higher = stronger binding
# Settings in all cases: glycan notation: IUPAC condensed, linker removed
# [1] = biological target: Fuc(a1-2)Gal(b1-4)GlcNAc(b1-2)Man(a1-3)[Fuc(a1-2)Gal(b1-4)GlcNAc(b1-2)Man(a1-6)]Man(b1-4)GlcNAc(b1-4)GlcNAc
# Method in brief: (§1)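 From the Consortium for Functional Glycomics database, 3228 arrays were curated, keeping only those whose protein sequence was available. Binding is given as a within-array Z-score averaged across arrays sharing a protein sequence and across linkers. Negative Z-scores can be read as non-binding.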
# [2] = biological target: Fuc(a1-2)Gal(b1-4)[Fuc(a1-3)]GlcNAc(b1-2)Man(a1-3)[Fuc(a1-2)Gal(b1-4)[Fuc(a1-3)]GlcNAc(b1-2)Man(a1-6)]Man(b1-4)GlcNAc(b1-4)[Fuc(a1-6)]GlcNAc
# Method in brief: as §1
# [3] = biological target: Fuc(a1-2)Gal(b1-4)[Fuc(a1-3)]GlcNAc(b1-3)GalNAc
# Method in brief: as §1
# [4] = biological target: Fuc(a1-2)Gal3S(b1-4)GlcNAc
# Method in brief: as §1
# Fuc(a1-2)Gal6S(b1-4)Glc = biological target: Fuc(a1-2)Gal6S(b1-4)Glc
# Method in brief: as §1
# [5] = biological target: Fuc(a1-2)[GalNAc(a1-3)]Gal(b1-4)GlcNAc(b1-2)Man(a1-3)[Fuc(a1-2)[GalNAc(a1-3)]Gal(b1-4)GlcNAc(b1-2)Man(a1-6)]Man(b1-4)GlcNAc(b1-4)[Fuc(a1-6)]GlcNAc
# Method in brief: as §1
# [6] = biological target: Fuc(a1-3)[Gal(b1-4)]GlcNAc(b1-2)Man(a1-3)[Fuc(a1-3)[Gal(b1-4)]GlcNAc(b1-2)Man(a1-6)]Man(b1-4)GlcNAc(b1-4)[Fuc(a1-6)]GlcNAc
# Method in brief: as §1
# Gal(a1-3)Gal(b1-4)GlcNAc = biological target: Gal(a1-3)Gal(b1-4)GlcNAc
# Method in brief: as §1
# [7] = biological target: Gal(a1-3)Gal(b1-4)GlcNAc(b1-2)Man(a1-3)[Gal(a1-3)Gal(b1-4)GlcNAc(b1-2)Man(a1-6)]Man(b1-4)GlcNAc(b1-4)GlcNAc
# Method in brief: as §1
# [8] = biological target: Gal(a1-4)Gal(b1-3)GlcNAc(b1-2)Man(a1-3)[Gal(a1-4)Gal(b1-3)GlcNAc(b1-2)Man(a1-6)]Man(b1-4)GlcNAc(b1-4)GlcNAc
# Method in brief: as §1
# [9] = biological target: Gal(a1-4)Gal(b1-4)GlcNAc(b1-2)Man(a1-3)[Gal(a1-4)Gal(b1-4)GlcNAc(b1-2)Man(a1-6)]Man(b1-4)GlcNAc(b1-4)GlcNAc
# Method in brief: as §1
# Gal(b1-3)Gal(b1-4)GlcNAc = biological target: Gal(b1-3)Gal(b1-4)GlcNAc
# Method in brief: as §1
# [10] = biological target: Gal(b1-3)GalNAc(b1-3)Gal(a1-4)Gal(b1-4)Glc
# Method in brief: as §1
# Gal(b1-3)GlcNAc(b1-2)Man = biological target: Gal(b1-3)GlcNAc(b1-2)Man
# Method in brief: as §1
# [11] = biological target: Gal(b1-3)GlcNAc(b1-2)Man(a1-3)[Gal(b1-3)GlcNAc(b1-2)Man(a1-6)]Man(b1-4)GlcNAc(b1-4)GlcNAc
# Method in brief: as §1
# [12] = biological target: Gal(b1-3)[Fuc(a1-4)]GlcNAc(b1-2)Man(a1-3)[Gal(b1-3)[Fuc(a1-4)]GlcNAc(b1-2)Man(a1-6)]Man(b1-4)GlcNAc(b1-4)[Fuc(a1-6)]GlcNAc
# Method in brief: as §1
# [13] = biological target: Gal(b1-4)GalNAc(a1-3)[Fuc(a1-2)]Gal(b1-4)GlcNAc
# Method in brief: as §1
# [14] = biological target: Gal(b1-4)GlcNAc(b1-2)Man(a1-3)Man(b1-4)GlcNAc(b1-4)GlcNAc
# Method in brief: as §1
# [15] = biological target: Gal(b1-4)GlcNAc(b1-2)Man(a1-3)[Gal(b1-4)GlcNAc(b1-2)Man(a1-6)]Man(b1-4)GlcNAc(b1-4)[Fuc(a1-6)]GlcNAc
# Method in brief: as §1
# [16] = biological target: Gal(b1-4)GlcNAc(b1-2)Man(a1-6)[GlcNAc(b1-2)Man(a1-3)]Man(b1-4)GlcNAc(b1-4)GlcNAc
# Method in brief: as §1
# [17] = biological target: Gal(b1-4)GlcNAc(b1-2)[Gal(b1-4)GlcNAc(b1-6)]Man(a1-6)[Gal(b1-4)GlcNAc(b1-2)Man(a1-3)]Man(b1-4)GlcNAc(b1-4)GlcNAc
# Method in brief: as §1
# [18] = biological target: Gal(b1-4)GlcNAc(b1-3)Gal(b1-4)GlcNAc(b1-2)Man(a1-3)[Gal(b1-4)GlcNAc(b1-3)Gal(b1-4)GlcNAc(b1-2)Man(a1-6)]Man(b1-4)GlcNAc(b1-4)[Fuc(a1-6)]GlcNAc
# Method in brief: as §1
# [19] = biological target: Gal(b1-4)GlcNAc(b1-3)Gal(b1-4)GlcNAc(b1-2)[Gal(b1-4)GlcNAc(b1-3)Gal(b1-4)GlcNAc(b1-6)]Man(a1-6)[Gal(b1-4)GlcNAc(b1-3)Gal(b1-4)GlcNAc(b1-2)Man(a1-3)]Man(b1-4)GlcNAc(b1-4)GlcNAc
# Method in brief: as §1
# [20] = biological target: Gal(b1-4)GlcNAc(b1-3)Gal(b1-4)GlcNAc(b1-3)Gal(b1-4)GlcNAc(b1-3)Gal(b1-4)GlcNAc(b1-2)Man(a1-3)[Gal(b1-4)GlcNAc(b1-3)Gal(b1-4)GlcNAc(b1-3)Gal(b1-4)GlcNAc(b1-3)Gal(b1-4)GlcNAc(b1-2)Man(a1-6)]Man(b1-4)GlcNAc(b1-4)[Fuc(a1-6)]GlcNAc
# Method in brief: as §1
# [21] = biological target: Gal(b1-4)GlcNAc(b1-3)[GlcNAc(b1-6)]Gal(b1-4)GlcNAc
# Method in brief: as §1
# Gal6S(b1-4)Glc6S = biological target: Gal6S(b1-4)Glc6S
# Method in brief: as §1
# Glc(a1-6)Glc(a1-6)Glc = biological target: Glc(a1-6)Glc(a1-6)Glc
# Method in brief: as §1
# [22] = biological target: GlcNAc(a1-4)Gal(b1-4)GlcNAc(b1-3)Gal(b1-4)GlcNAc
# Method in brief: as §1
# [23] = biological target: GlcNAc(b1-2)Man(a1-3)[GlcNAc(b1-4)][GlcNAc(b1-2)Man(a1-6)]Man(b1-4)GlcNAc(b1-4)GlcNAc
# Method in brief: as §1
# [24] = biological target: GlcNAc(b1-3)Gal(b1-4)GlcNAc(b1-3)Gal(b1-4)GlcNAc(b1-2)[GlcNAc(b1-3)Gal(b1-4)GlcNAc(b1-3)Gal(b1-4)GlcNAc(b1-6)]Man(a1-6)[GlcNAc(b1-3)Gal(b1-4)GlcNAc(b1-3)Gal(b1-4)GlcNAc(b1-2)Man(a1-3)]Man(b1-4)GlcNAc(b1-4)[Fuc(a1-6)]GlcNAc
# Method in brief: as §1
binder,measurement,setting,value
PX9961T-pdi-555-33-555 (Parabacteroides distasonis) (protein) FDEETAFQSPTLVYVNTVASLYNNMFKIMGNDRHVYDLNTFSSDEAMLPCRIGDWEDGGLWQNIFLHRWGTMNDLTKNSWDFLYEQIGKCNQSVDKLQAFAEEQPDVEYFKVYLEEVRAVRAFFYYELLDLFARVPLVTSSTTPMSEVKQSERSVVFNFVRSELEEALPYLSDNRSNQKGEYYGRITKPVAYMILAKLALNAEVYADDNWTDGNRPAGKNIKFTVDGKEMNAWEATIAYVDKLEALGYKLQGNFSENFAVANETSVENIFTVPMDPVAYPDAKDYNLVRTRHYDHATAYGQSGWNGSCATVKAMNVFKFGTADEDPRCKLTYFTGEVTGPDGKTIYTEWDGQKVPLKYEPNAPKVYMDASDGLLVKTAGARMAKYEFDQNAQDGGNLHGNDCVIFRFADALLMKAEAKIRLGQNGDDEVNQVRNRVGAKPLQNVTLDTLLDERMLELAWEGVRRQDLIRFGKFTEATVDRYVGVKHFASSLDYQEDKTGYTTVFSIYADILSLNPNLTQNPGY,glycan array binding signal (z-score),[1],1.91
same,glycan array binding signal (z-score),[2],0.323
same,glycan array binding signal (z-score),[3],-0.359
same,glycan array binding signal (z-score),[4],-0.354
same,glycan array binding signal (z-score),Fuc(a1-2)Gal6S(b1-4)Glc,-0.589
same,glycan array binding signal (z-score),[5],2.12
same,glycan array binding signal (z-score),[6],-0.637
same,glycan array binding signal (z-score),Gal(a1-3)Gal(b1-4)GlcNAc,0.037
same,glycan array binding signal (z-score),[7],0.963
same,glycan array binding signal (z-score),[8],2.7
same,glycan array binding signal (z-score),[9],1.51
same,glycan array binding signal (z-score),Gal(b1-3)Gal(b1-4)GlcNAc,-0.663
same,glycan array binding signal (z-score),[10],-0.576
same,glycan array binding signal (z-score),Gal(b1-3)GlcNAc(b1-2)Man,0.661
same,glycan array binding signal (z-score),[11],-0.248
same,glycan array binding signal (z-score),[12],-0.151
same,glycan array binding signal (z-score),[13],-0.527
same,glycan array binding signal (z-score),[14],-0.441
same,glycan array binding signal (z-score),[15],0.171
same,glycan array binding signal (z-score),[16],-0.306
same,glycan array binding signal (z-score),[17],-0.161
same,glycan array binding signal (z-score),[18],0.672
same,glycan array binding signal (z-score),[19],1.53
same,glycan array binding signal (z-score),[20],0.109
same,glycan array binding signal (z-score),[21],-0.222
same,glycan array binding signal (z-score),Gal6S(b1-4)Glc6S,-0.372
same,glycan array binding signal (z-score),Glc(a1-6)Glc(a1-6)Glc,0.357
same,glycan array binding signal (z-score),[22],-0.402
same,glycan array binding signal (z-score),[23],-0.416
same,glycan array binding signal (z-score),[24],-0.298
